Rab9 prom act – activates the Rab9 promoter; Huh7 Rab9 promoter-luciferase reporter, luminescence, 24 h; Potency, µM (doses to about 9.22 µM), without a hit: at the top dose activation, negative = inhibition, hits mostly activators; hit rate 2.8% among 320,000; AID 485297; further: % of control where 0% means no effect; nearly all actives have a fitted effect of over 60% in size
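Luminescence from Amplite-detected luciferase (10 minutes, ambient) reports Rab9 promoter activation. Before that, stable Rab9-luciferase Huh7 cells (1500/well, reduced-serum OP-MEM I plus 10% FBS) were exposed to compound for 24 hours at 37C.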
SMN2 splice up – SMN2 splice variant enhancement | HEK293 SMN2-luciferase splicing reporter, luminescence, 30-36 h | Potency, µM (highest dose often 46.1 µM), for inactives: at the highest dose activity change, positive = activation, actives largely listed as activators | hit rate 2.8% among 210,000; further: % of control where 0% means no effect; nearly all actives have a fitted effect of over 55% in size
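qHTS luciferase splicing reporter: luminescence rises when SMN2 exon 7 is included in transfected HEK293 cells. Compound exposure lasted 30-36 h at 37C, with 4.5 mM final sodium butyrate as control, followed by a ONE-Glo read.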
NPC1 prom act – activators of NPC1 promoter. Huh7 NPC1 promoter luciferase reporter, 24 h. Potency, µM (top dose mostly 9.22 µM), without a hit: top-dose activation, most hits filed as activators. hit rate 2.4% among 320,000. AID 485313; further: % of control where 0% means no effect; nearly all actives have a fitted effect of over 60% in size
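Stably transfected Huh7 (NPC1 promoter→luciferase), 1500 cells/well in Opti-MEM + 10% FBS, 2 h settle, then compound 24 h at 37 °C. Luminescence after 10 min with Amplite reagent.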
ELG1 genotoxic – inducers of genotoxicity in HEK293T ELG1-luciferase cells. HEK293T ELG1-luciferase reporter, luminescence, 16 h. Potency, µM (series often up to 46 µM), for inactives: top-dose activity change, positive = activation, usual class: activators. hit rate 1.3% among 330,000. AID 504466; further: % of control where 0% means no effect; nearly all actives have a fitted effect of over 60% in size
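Cells (2,000/well) expressing the ELG1-luciferase fusion are dosed by pin tool and kept 16 hr at 37 °C, 5% CO2. Signal comes from ONE-Glo luciferase reagent after 30 min at room temperature.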
uPA generation – cell surface uPA generation inhibition; cell surface uPA generation assay, qHTS; Potency, µM (titrated, usually from 38.3 µM), for the others: at the highest dose activity change, negative = inhibition, hits mostly inhibitors; hit rate 0.31% among 330,000; AID 540303; active means well fitted inhibition curve with a large enough effect; inconclusive means small, poorly fitted or top-dose-only effect; inactive means no such curve, though single readings can be large or run the other way; tested in mouse RAW 264.7 cells; further: on the % scale 0 is the no-effect control and ±100 the full control effect; nearly all actives have a fitted effect of over 55% in size
FLuc modulator – firefly luciferase modulation, counter-screen for miR-21 project. Potency, µM (doses to about 57.5 µM), for inactives: at the top dose activity change, negative = inhibition, most hits filed as inhibitors. purified FLuc, Km substrates, luminescence inhibition. AID 588342. hit rate 6.9% among 360,000;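 further: plate controls were vehicle for no effect and reference inhibitor for full effect; nearly all actives have a fitted effect of over 55% in size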
Target sequence (P08659 whole entry, looked up): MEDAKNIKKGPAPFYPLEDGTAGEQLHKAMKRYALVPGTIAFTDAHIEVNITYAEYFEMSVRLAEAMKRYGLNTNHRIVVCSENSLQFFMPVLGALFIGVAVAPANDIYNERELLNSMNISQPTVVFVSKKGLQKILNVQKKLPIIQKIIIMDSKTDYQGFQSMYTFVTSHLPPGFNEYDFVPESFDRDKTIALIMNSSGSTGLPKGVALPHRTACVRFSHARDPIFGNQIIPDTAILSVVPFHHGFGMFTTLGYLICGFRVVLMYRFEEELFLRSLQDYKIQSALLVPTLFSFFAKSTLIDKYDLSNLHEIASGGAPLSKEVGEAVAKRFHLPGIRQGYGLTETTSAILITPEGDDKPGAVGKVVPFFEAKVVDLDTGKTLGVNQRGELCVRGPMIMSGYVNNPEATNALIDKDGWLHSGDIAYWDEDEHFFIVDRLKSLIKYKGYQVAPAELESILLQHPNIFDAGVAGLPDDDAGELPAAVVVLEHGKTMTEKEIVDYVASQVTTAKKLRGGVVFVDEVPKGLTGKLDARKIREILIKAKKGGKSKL
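Purified P. pyralis luciferase, 10 nM final, with Km-level 10 uM D-luciferin and 10 uM ATP in 50 mM Tris acetate pH 7.5, 10 mM Mg acetate, 0.01% Tween-20, 0.05% BSA; 6-point qHTS titration about 60 µM downward; luminescence read.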
* hit, by the source's call; ? = inconclusive; nt = no result shown; [ ] = remark or other dose. Only some compounds are listed: those with a hit (about 7.3% of all), similar ones and a draw of the others. Unless noted, the call rests on the fitted dose curve; in most records, active means well fitted curve in the direction sought with a large enough effect; inconclusive means small, poorly fitted or top-dose-only effect, or another doubt; inactive means no such curve, though single readings can be large; an effect the other way counts as inactive or inconclusive. Potency means the concentration at half of the fitted maximal effect.

SMILES	Rab9 prom act	SMN2 splice up	NPC1 prom act	ELG1 genotoxic	uPA generation	FLuc modulator
COc1cccc(/C=C2\SC(=S)N(CCCC(=O)N3CCCC3)C2=O)c1	-17%	nt	-12%	-7%	-9%	17µM*
O=C(NC(=S)NC1CCCCC1)c1ccc(F)cc1	4µM*	nt	?	?	-1%	?
COc1ccccc1Cn1c(CNS(=O)(=O)c2c(C)cc(C)cc2C)nc2cccnc21	nt	nt	nt	nt	nt	-3%
COC(=O)c1c(C)[nH]c(C(=O)OCc2ccc(F)cc2)c1C	4µM*	nt	3.5µM*	?	0%	9.5µM*
CCN(CC)S(=O)(=O)c1cccc(NC(=O)c2cc3ccccc3o2)c1	9%	-19%	0%	-4%	0%	12µM*
Cc1ccc(-c2nc(-c3cc4cccc(OCc5cccc(F)c5)c4oc3=O)no2)cc1	nt	-10%	nt	nt	nt	-7%
COc1ccccc1N1CCN(C(=O)c2cc3c(=O)n4cccc(C)c4nc3s2)CC1	-5%	nt	1%	0%	3%	2%
COc1ccc(-c2cc(C(=O)N3CCN(c4ccccc4)CC3)no2)cc1	?	?	2.8µM*	?	1%	6.7µM*
COc1ccc(-c2cc3c(=O)n(CC(=O)NCc4cccnc4)ncn3n2)cc1	3.5µM*	nt	1.6µM*	?	?	2.1µM*
Cc1noc(C)c1C(=O)Nc1nc2ccccc2s1	?	nt	19%	?	-7%	17µM*
CCOCCOC(=O)c1[nH]c2c(c1C)C(=O)CC(c1cccs1)C2 (centres undefined)	-20%	-43%	-31%	?	-6%	-4%
COc1ccc2c(c1)CCc1c(C(=O)N3CC4(C)CC3CC(C)(C)C4)noc1-2 (centres undefined)	-7%	-17%	-2%	-7%	-3%	-2%
O=C(Nc1cccc(-c2csc(Nc3cccc(C(F)(F)F)c3)n2)c1)c1ccccc1	-9%	nt	-4%	-17%	?	?
COC(=O)c1sccc1NC(=O)Nc1cccc(C)c1C	3%	nt	1%	2%	2%	-18%
CN(C)S(=O)(=O)c1cccc(C(=O)Nc2ccc(N3CCOCC3)cc2)c1	-4%	nt	-2%	-2%	1%	?
CN(C)c1ccc(C(CNS(=O)(=O)c2ccc(Cl)cc2)N2CCOCC2)cc1 (centres undefined)	nt	nt	nt	nt	nt	-7%
CCn1c(NCc2cccc(Cl)c2)nc2ccccc21	nt	-3%	nt	nt	nt	-2%
Cc1ccc(-c2ccc(/C=C(\C#N)C(N)=S)n2C)cc1	?	nt	?	16%	5%	4.8µM*
CCOc1ccccc1C(=O)Nc1cccc2cccnc12	0%	nt	-2%	-5%	-4%	27µM*
CCc1ccc(OCC(=O)NC(=S)Nc2cccc(CO)c2)c(Br)c1	2.8µM*	13µM*	1.8µM*	?	-6%	6µM*
CCN1CCN(C(c2cccc(OC)c2)c2c(O)cc(C)n(Cc3ccco3)c2=O)CC1 (centres undefined)	nt	nt	nt	nt	nt	-5%
COc1cccc(/C=N/NC(=O)COc2cccc3cccnc23)c1O	-25%	-23%	-8%	3%	-7%	12µM*
COc1ccc(NC(=O)N2CCC(CN3CCCC3)CC2)c(OC)c1	nt	nt	nt	nt	nt	2%
COc1ccc(OCCn2c(=O)sc3ccccc32)cc1	?	?	?	?	nt	19µM*
O=C(O)CN1C(=O)/C(=C\c2ccc(OC(=O)c3ccco3)cc2)SC1=S	-6%	nt	3%	-2%	3%	7.6µM*
SMILES	Rab9 prom act	SMN2 splice up	NPC1 prom act	ELG1 genotoxic	uPA generation	FLuc modulator
O=C(c1ccccc1)c1ccc2c(c1)OCCCO2	1.4µM*	nt	1.8µM*	?	-7%	8.5µM*
Cc1ccc(C(=O)NC2CCN(Cc3ccccc3)CC2)cc1S(=O)(=O)N1CCOCC1	-14%	nt	-5%	18µM*	-11%	-2%
COc1ccc(-c2cc(C(=O)N3CCC3)c3ccccc3n2)cc1OC	-2%	nt	1%	3%	-29%	3%
COc1cccc2c1OCC/C2=N\NC(=O)COc1ccc(C)cc1	1%	30%	-1%	7%	0%	15µM*
O=[N+]([O-])c1ccc(N2CCOCC2)cc1O	1%	nt	-2%	0%	-7%	-2%
Cc1cccn2c(=O)c(/C=C(\C#N)c3nc4ccccc4n3C)c(Oc3ccc(Br)cc3)nc12	nt	6%	nt	nt	nt	-6%
CC1=NN(c2ccccc2C(=O)O)C(=O)C1N=Nc1ccccc1 (centres undefined)	21%	nt	20%	-11%	-19%	15µM*
Cc1nn(-c2ccccc2)c(C)c1-c1ccccc1O	-3%	nt	4%	5%	12%	-17%
COc1ccc2nc(NNC(=O)C3COc4ccccc4O3)sc2c1 (centres undefined)	0%	-3%	0%	1%	-2%	-12%
COc1ccc(-c2nc3ccc([N+](=O)[O-])cc3[nH]2)cc1	1.1µM*	1µM*	1.6µM*	?	-6%	1.5µM*
Clc1ccc(/C=C/c2nc3ccccc3[nH]2)c(Cl)c1	0.4µM*	0.56µM*	0.71µM*	?	-12%	0.067µM*
COc1ccc(NC(=O)c2ccc(N3CCOCC3)nc2)cc1	6%	nt	2%	-1%	-3%	1%
COc1ccc2c(c1)CCc1c(C(=O)Nc3ccc(OC)c(OC)c3)noc1-2	16%	-14%	11%	2%	nt	2.4µM*
COc1ccc(Cl)cc1/C=C/c1ccc2cccc(O)c2n1	3.5µM*	nt	4µM*	?	?	17µM*
COc1cccc(OCCn2c(-c3ccc(Cl)cc3)nc3ccccc3c2=O)c1	nt	-2%	nt	nt	nt	-3%
Cc1cccc(-c2noc(-c3ccc(Cl)cc3[N+](=O)[O-])n2)c1	2.5µM*	?	0.71µM*	?	2%	1.5µM*
COc1cc(-c2cc(C(=O)Nc3nc4ccccc4s3)c3ccccc3n2)cc(OC)c1OC	-2%	-20%	12%	-6%	-2%	15µM*
COC(=O)c1ccccc1NC(=O)COC(=O)c1ccccc1N=Nc1ccc(N(C)C)cc1	17%	?	2%	1%	-5%	12µM*
CC(=O)Nc1ccc(SCC(=O)c2cc(C)n(Cc3cccs3)c2C)cc1	?	-53%	13%	?	-6%	17µM*
O=C(CSc1nc2c([nH]c3ccccc32)c(=O)n1-c1ccccc1)Nc1ccc2c(c1)OCO2	nt	nt	nt	nt	nt	-9%
c1ccc(-c2nc(-c3ccccn3)no2)cc1	?	0.5µM*	0.11µM*	?	?	0.54µM*
COc1ccc(NC(=O)COC(=O)C2CC2)c(OC)c1	11%	nt	-1%	2%	-8%	nt
O=C(Nc1cnn(Cc2ccc(F)cc2)c1)c1noc2c1CCCC2	4µM*	-10%	?	?	?	15µM*
COC(=O)c1cc(-c2ccccc2)nc2nc(SC)[nH]c(=O)c12	-4%	nt	0%	-2%	-2%	?
COC(=O)c1ccc(-c2noc(CN(Cc3ccncc3)CC3CCCO3)n2)cc1 (centres undefined)	-29%	nt	-28%	-7%	0%	4%

From PubChem
